Nine molecules from PMC12864922, “TDP-43 directly inhibits mRNA accumulation in neurites through modulation of mRNA stability” can be followed below.

B1: ENSMUSG00000058297.33|Spock2|53:57;61:74;83:94;108:114;123:132;138:163 (ssRNA)
RNA: GGGAGUUCUACAGUCCGACGAUCGCUUCGAUAUCCGCAUGCUAGAUCCGGAAGUCAGUGCGGAGGACCCUGGCUCCAGUGGGGGAGGACUGGGGACACACGCUACACACAUACACACAUAUGAGAACACACACAUACAUGUGAGAUGUGACACACACAUGUGAGAACACACAUACUGAGAACACACACACACACACACACACACACAUGUGAGUCACCCAAAGGUCCCUAUGUUAUUGAUUUUCAAAUGCACACUUUCACACACAAGGAUACACUAACAGACCAAAAUCAAUGAGAUGUCCCUCUCUUGCGGUCGCACUAGUGUGGAAUUCUCGGGUGUCAAGG
B2: ENSMUSG00000058297.32|Spock2 (ssRNA)
RNA: GGGAGUUCUACAGUCCGACGAUCGCUUCGAUAUCCGCAUGCUACAAAUGGAUCCGGAAGUCAGUGCGGAGGACCCUGGCUCCAGUGGGGGAGGACUGGGGAGUGUGGCUUGUGUGUAUGUGUGAUAUGAGAUGUGUGUGUAUGAUGUGAGAUGUGAGUGUGUGAUGUGAGAUGUGUGUAUGUGAGAUGUGUGUGUGUGUGUGUGUGUGUGUGAUGUGAGUCACCCAAAGGUCCCUAUGUUAUUGAUUUUCAAAUGCACACUUUCACACACAAGGAUACACUAACAGACCAAAAUCAAUGAGAUCUCUUGCGGUCGCACUAGUGUGGAAUUCUCGGGUGUCAAGG
B3: ENSMUSG00000058297.34|Spock2 (ssRNA)
RNA: GGGAGUUCUACAGUCCGACGAUCGCUUCGAUAUCCGCAUGCUAGAAGUCAGUGCGGAGGACCCUGGCUCCAGUGGGGGAGGACUGGGGAGUGUGGCUUGUGUGUAUGUGUGAUAUGAGAUGUGUGUGUAUGAUGUGAGAUGUGAGUGUGUGAUGUGAGAUGUGUGUAUGUGAGAUGUGUGUGUGUGUGUGUGUGUGUGUGAUGUGAGUCACCCAAAGGUCCCUAUGUUAUUGAUUUUCAAAUGCACACUUUCACACACAAGGAUACACUAACAGACCAAAAUCAAUGAGAUGUCCCUGAUCCUCUCUUGCGGUCGCACUAGUGUGGAAUUCUCGGGUGUCAAGG
B4: ENSMUSG00000058297.35|Spock2 (ssRNA)
RNA: GGGAGUUCUACAGUCCGACGAUCGCUUCGAUAUCCGCAUGCUAAGUGCGGAGGACCCUGGCUCCAGUGGGGGAGGACUGGGGAGUGUGGCUUGUGUGUAUGUGUGAUAUGAGAUGUGUGUGUAUGAUGUGAGAUGUGAGUGUGUGAUGUGAGAUGUGUGUAUGUGAGAUGUGUGUGUGUGUGUGUGUGUGUGUGAUGUGAGUCACCCAAAGGUCCCUAUGUUAUUGAUUUUCAAAUGCACACUUUCACACACAAGGAUACACUAACAGACCAAAAUCAAUGAGAUGUCCCUGAUCCUGCCCCUCUCUUGCGGUCGCACUAGUGUGGAAUUCUCGGGUGUCAAGG
B5: ENSMUSG00000058297.32|Spock2|59:63;67:80;89:100;114:120;129:138;144:169 (ssRNA)
RNA: GGGAGUUCUACAGUCCGACGAUCGCUUCGAUAUCCGCAUGCUACAAAUGGAUCCGGAAGUCAGUGCGGAGGACCCUGGCUCCAGUGGGGGAGGACUGGGGACACACGCUACACACAUACACACAUAUGAGAACACACACAUACAUGUGAGAUGUGACACACACAUGUGAGAACACACAUACUGAGAACACACACACACACACACACACACACAUGUGAGUCACCCAAAGGUCCCUAUGUUAUUGAUUUUCAAAUGCACACUUUCACACACAAGGAUACACUAACAGACCAAAAUCAAUGAGAUCUCUUGCGGUCGCACUAGUGUGGAAUUCUCGGGUGUCAAGG
B6: ENSMUSG00000058297.36|Spock2 (ssRNA)
RNA: GGGAGUUCUACAGUCCGACGAUCGCUUCGAUAUCCGCAUGCUAGAGGACCCUGGCUCCAGUGGGGGAGGACUGGGGAGUGUGGCUUGUGUGUAUGUGUGAUAUGAGAUGUGUGUGUAUGAUGUGAGAUGUGAGUGUGUGAUGUGAGAUGUGUGUAUGUGAGAUGUGUGUGUGUGUGUGUGUGUGUGUGAUGUGAGUCACCCAAAGGUCCCUAUGUUAUUGAUUUUCAAAUGCACACUUUCACACACAAGGAUACACUAACAGACCAAAAUCAAUGAGAUGUCCCUGAUCCUGCCCCUCAGCCCCUCUUGCGGUCGCACUAGUGUGGAAUUCUCGGGUGUCAAGG
B7: ENSMUSG00000058297.34|Spock2|47:51;55:68;77:88;102:108;117:126;132:157 (ssRNA)
RNA: GGGAGUUCUACAGUCCGACGAUCGCUUCGAUAUCCGCAUGCUAGAAGUCAGUGCGGAGGACCCUGGCUCCAGUGGGGGAGGACUGGGGACACACGCUACACACAUACACACAUAUGAGAACACACACAUACAUGUGAGAUGUGACACACACAUGUGAGAACACACAUACUGAGAACACACACACACACACACACACACACAUGUGAGUCACCCAAAGGUCCCUAUGUUAUUGAUUUUCAAAUGCACACUUUCACACACAAGGAUACACUAACAGACCAAAAUCAAUGAGAUGUCCCUGAUCCUCUCUUGCGGUCGCACUAGUGUGGAAUUCUCGGGUGUCAAGG
B8: ENSMUSG00000058297.42|Spock2 (ssRNA)
RNA: GGGAGUUCUACAGUCCGACGAUCGCUUCGAUAUCCGCAUGCUAGUGGCUUGUGUGUAUGUGUGAUAUGAGAUGUGUGUGUAUGAUGUGAGAUGUGAGUGUGUGAUGUGAGAUGUGUGUAUGUGAGAUGUGUGUGUGUGUGUGUGUGUGUGUGAUGUGAGUCACCCAAAGGUCCCUAUGUUAUUGAUUUUCAAAUGCACACUUUCACACACAAGGAUACACUAACAGACCAAAAUCAAUGAGAUGUCCCUGAUCCUGCCCCUCAGCCCAACACCUGGAAUCCCUGCCCUGCCUAAUCAGCCCUACUCUUGCGGUCGCACUAGUGUGGAAUUCUCGGGUGUCAAGG
B9: ENSMUSG00000058297.33|Spock2 (ssRNA)
RNA: GGGAGUUCUACAGUCCGACGAUCGCUUCGAUAUCCGCAUGCUAGAUCCGGAAGUCAGUGCGGAGGACCCUGGCUCCAGUGGGGGAGGACUGGGGAGUGUGGCUUGUGUGUAUGUGUGAUAUGAGAUGUGUGUGUAUGAUGUGAGAUGUGAGUGUGUGAUGUGAGAUGUGUGUAUGUGAGAUGUGUGUGUGUGUGUGUGUGUGUGUGAUGUGAGUCACCCAAAGGUCCCUAUGUUAUUGAUUUUCAAAUGCACACUUUCACACACAAGGAUACACUAACAGACCAAAAUCAAUGAGAUGUCCCUCUCUUGCGGUCGCACUAGUGUGGAAUUCUCGGGUGUCAAGG

In all, about 9,900 sequences were measured (“r (bound/input frequency ratio)”: median about 0.7, highest 2% from about 6.5 on). What follows is part of a selection rich in the highest values, with near analogues and random picks from the rest.

Chain of TDP-43 (Q13148 whole entry): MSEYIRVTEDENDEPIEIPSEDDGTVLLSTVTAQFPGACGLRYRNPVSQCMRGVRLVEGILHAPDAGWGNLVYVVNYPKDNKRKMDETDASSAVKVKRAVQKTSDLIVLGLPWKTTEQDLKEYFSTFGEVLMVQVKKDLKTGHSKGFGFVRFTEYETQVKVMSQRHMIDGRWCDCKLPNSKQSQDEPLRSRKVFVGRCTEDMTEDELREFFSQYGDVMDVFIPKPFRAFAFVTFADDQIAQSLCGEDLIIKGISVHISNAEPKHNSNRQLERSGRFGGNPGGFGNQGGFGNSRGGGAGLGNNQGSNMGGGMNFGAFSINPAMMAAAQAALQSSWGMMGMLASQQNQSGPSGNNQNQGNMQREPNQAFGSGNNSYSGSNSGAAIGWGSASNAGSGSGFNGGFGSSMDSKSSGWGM

This test has as its target TDP-43 (Homo sapiens, UniProt Q13148 1-414). Description: RNA Bind-n-Seq with designed 260-mer pool; 25 mM Tris-HCl, 150 mM KCl, 3 mM MgCl2, BSA (printed 500 mg/mL), 20 units/mL SUPERase IN; pH not stated; 500 nM RNA pool, 1 h, 4 C; TDP-43 5, 50, 500 nM; high values mean tight binding. The settings on record: protein: recombinant; tags: SBP (GST cleaved off with PreScission; pGEX-GST-SBP). The method in brief:
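For each oligo, R gives binding as its mapped-read-normalized abundance after pulldown divided by its abundance in input. Bead-captured SBP-tagged TDP-43 (5, 50 or 500 nM) was incubated with 500 nM of an in vitro-transcribed 260-nt 3′ UTR oligo pool for 1 h at 4 °C in 25 mM Tris-HCl, 150 mM KCl, 3 mM MgCl2, BSA and SUPERase IN on streptavidin beads. Washed, biotin-eluted RNA was reverse transcribed, PCR-amplified and sequenced.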
On to B1, for which the binding signal was 2.93 R (bound/input frequency ratio).

Take B2: the binding signal is 7.46 R (bound/input frequency ratio).

Turning to B3, the binding signal was 8.82 R (bound/input frequency ratio).

Consider B4, for which the binding signal was 8.03 R (bound/input frequency ratio).

As for B5, the binding signal was 3.96 R (bound/input frequency ratio).

With B6, the binding signal was 5.98 R (bound/input frequency ratio).

In the case of B7, the binding signal was 2.69 R (bound/input frequency ratio).

Regarding B8, the binding signal is 5.18 R (bound/input frequency ratio).

As for B9, the binding signal was 8.02 R (bound/input frequency ratio).
